Reference: PubChem BioAssay AID1347155 (National Center for Advancing Translational Sciences (NCATS), 2019)
Inconclusive results are not listed. Active and inactive are the calls of the source. Calls come from the whole dose curve; as a rule, active = well fitted inhibition curve with a large enough effect; inconclusive = small, poorly fitted or top-dose-only effect; inactive = no such curve, though single readings can be large or run the other way.

These compounds were tested on Zika virus NS2B-NS3 protease (linked) (assay: Optimization screen NINDS Rhodamine qHTS for Zika virus inhibitors: Linked NS2B-NS3 protease assay). Conditions: fluorogenic rhodamine substrate; series mostly up to 105 µM.
Excerpt: Avindra Nath, Ph.D., National Institute of Neurological Disorders and Stroke (NINDS), Bethesda, MD
Radhakrishnan Padmanabhan, Ph.D., Georgetown University (GU), Washington D.C.
Zika Virus causes congenital defects, including microcephaly and is associated with Guillain-Barre syndrome, eningoencephalitis and myelitis in infected adult. […] Using a target-based approach, we hope to establish a screening paradigm to uncover novel, cell-active NS2B-NS3 protease (Zika Virus) specific inhibitors from NCATS' collection of small molecules using qHTS.
Four assay panel was created to identify potential Zika Virus inhibitors. Namely, (1) GU unlinked NS2B-NS3 AMC tagged protease qHTS, (2) GU unlinked NS2B-NS3 Rhodamine tagged protease qHTS, (3) NINDS linked NS2B-NS3 AMC tagged protease qHTS, (4) NINDS linked NS2B-NS3 Rhodamine tagged protease qHTS. Active compounds were re-acquired and re-screened to confirm inhibition. Inhibitors were further screened against various confirmatory and counterscreens in dose response format.
Early Translation Branch (ETB)
National Center for Advancing Translational Sciences (NCATS), Rockville, MD
National Institute of Health (NIH), Bethesda, Maryland
For the linked assay, Nath lab (NINDS) provided the purified linked NS2B-NS3 protease which is consists of hydrophilic domain of NS2B linked to the NS3 protease domain by a flexible (-GGGGSGGGG-) linker. Control compound aprotinin is obtained from Thermo Scientific (#78432; Waltham, Massachusetts). Rhodamine110 substrate ([N-Cbz]-Nle-Lys-Arg-Arg-Rhod110-Arg-Arg-Lys-Nle-[N-Cbz]) was purchased from either Genscript or Bachem.
1536-well Protease (Rhodamine110 Substrate) Assay:
Briefly, 3 microL of enzyme (25 nM final concentration), in assay buffer (10 mM Tris-HCl pH 8.0 with 0.01% Tween 20) were dispensed into a 1,536-well solid-bottom black plate (Greiner Bio One, Monroe, NC). Twenty-three nL of compounds (final concentration range 7.28 nM to 114 microM) or control Aprotinin (final concentration range 3.47 nM to 114 microM) were transferred via Wako Pin-tool (Wako Automation, Richmond, VA). Samples were incubated (room temperature, protected from light) for 15 minutes followed by a 1 microL Rhodamine110 substrate addition (1.5 microM final concentration). Plates were then immediately read on a ViewLux High-throughput CCD imager (PerkinElmer, Waltham, MA) equipped with FITC fluorescence optics (480(20) nm excitation, 540(25) nm emission), then incubated (room temperature, protected from light) for 15 minutes (~15% conversion). The change in fluorescence intensity over the 15-minute reaction period was normalized against no-inhibitor and no-enzyme controls and the resulting percent inhibition data were fitted to a 4-parameter Hill equation. Aprotinin was used as intraplate control.

SMILES	outcome
CC1O[C@@H](O[C@@H]2C(O)C[C@H](O[C@@H]3C(O)C[C@@H](OC4CC[C@@]5(C)C6CC[C@]7(C)C(C8=CC(=O)OC8)CC[C@@]7(O)C6CC[C@@H]5C4)OC3C)OC2C)CC(O)[C@H]1O (stereo not given in full)	inactive
C[C@@H]1[C@@H]2Cc3ccc(O)cc3[C@@]1(C)CCN2CCc1ccccc1	inactive
CC[C@H](C)[C@H]1O[C@]2(C=C[C@@H]1C)C[C@@H]1C[C@@H](C/C=C(\C)[C@@H](O[C@H]3C[C@H](OC)[C@@H](O[C@H]4C[C@H](OC)[C@@H](O)[C@H](C)O4)[C@H](C)O3)[C@@H](C)/C=C/C=C3\CO[C@@H]4[C@H](O)C(C)=C[C@@H](C(=O)O1)[C@]34O)O2	inactive
C[C@@H]1O[C@@H](O[C@H]2C[C@@H](O)[C@]3(CO)C4C(CC[C@]3(O)C2)[C@@]2(O)CC[C@H](C3=CC(=O)OC3)[C@@]2(C)C[C@H]4O)[C@H](O)[C@H](O)[C@H]1O (stereo not given in full)	inactive
CO[C@H]1[C@@H](O)CC(OC2[C@@H](O)CC(OC3[C@@H](O)C[C@H](OC4CC[C@@]5(C)C(CCC6C5CC(O)[C@]5(C)[C@H](C7=CC(=O)OC7)CCC65O)C4)O[C@@H]3C)O[C@@H]2C)O[C@@H]1C (stereo not given in full)	inactive
C[C@H]1O[C@@H](O[C@H]2[C@@H](O)C[C@H](O[C@H]3[C@@H](O)C[C@H](O[C@H]4CC[C@]5(C)C6CC[C@]7(C)[C@@H](C8=CC(=O)OC8)CC[C@]7(O)C6CC[C@@H]5C4)O[C@@H]3C)O[C@@H]2C)C[C@H](O)[C@@H]1O (stereo not given in full)	inactive
CC(C)OC(=O)Nc1ccccc1	inactive
C=CCN1CCC2(C)c3cc(O)ccc3CC1C2C (stereo not given)	inactive
CN1CC[C@@]23CCCC[C@@H]2[C@@H]1Cc1ccc(O)cc13	inactive
C[C@H]1O[C@@H](O[C@H]2[C@@H](O)C[C@H](O[C@H]3[C@@H](O)C[C@H](O[C@H]4CC[C@@]5(C)[C@H](CC[C@@H]6[C@@H]5CC[C@]5(C)[C@@H](C7=CC(=O)OC7)CC[C@]65O)C4)O[C@@H]3C)O[C@@H]2C)C[C@H](O)[C@@H]1O	inactive
C[C@H]1O[C@@H](O[C@H]2[C@@H](O)C[C@@H](O[C@H]3[C@@H](O)C[C@H](O[C@H]4CC[C@@]5(C)[C@H](CC[C@@H]6[C@@H]5CC[C@]5(C)[C@@H](C7=CC(=O)OC7)CC[C@]65O)C4)O[C@@H]3C)O[C@@H]2C)C[C@H](O)[C@@H]1O	inactive
C=CCN1CCC2(C)c3cc(O)ccc3C[C@H]1[C@H]2C	inactive
CC(C)=CCN1CC[C@@]2(C)c3cc(O)ccc3C[C@@H]1[C@@H]2C	inactive
COC1C(O)C(C)O[C@@H](OC2CC[C@@]3(C)C4CC[C@]5(C)C(C6=CC(=O)OC6)CC[C@@]5(O)C4CC[C@@H]3C2)C1O (stereo not given in full)	inactive
C=CCN1CC[C@]23CCCCC2[C@H]1Cc1ccc(O)cc13 (stereo not given in full)	inactive
CC1OC(O[C@H]2C[C@@H](O)[C@]3(CO)[C@H]4[C@H](O)C[C@]5(C)[C@@H](C6=CC(=O)OC6)CC[C@]5(O)[C@@H]4CC[C@]3(O)C2)C(O)C(O)C1O (stereo not given in full)	inactive
Cc1ccc2c(c1)[C@]13CCCC[C@@H]1[C@H](C2)N(C)CC3	inactive
C[C@@H]1[C@@H]2Cc3ccc(O)cc3[C@@]1(C)CCN2CC1CC1	inactive
CN1CC[C@@]23CCCCC2C1Cc1ccc(O)cc13 (stereo not given in full)	inactive
C[C@@H]1O[C@@H](O[C@H]2C[C@@H](O)[C@]3(CO)[C@H]4[C@H](O)C[C@]5(C)[C@@H](C6=CC(=O)OC6)CC[C@]5(O)[C@@H]4CC[C@]3(O)C2)[C@H](O)[C@H](O)[C@H]1O	inactive
